Results taken from PubChem BioAssay AID1159580 (chemical genetic matrix, 2015).
Where “and” joins values, the source holds several entries; their conditions need not be identical. Identical values can stand only once. Hit rate of the full screen: of about 5,500 compounds, about 2,000 (36%) were called active. Another 18% or so got no clear call; they are omitted. No stated cut-off is given here; in the data, active means normalized growth mostly below about 0.91 (no sharp cut-off); inconclusive means no clear call, values can overlap the other calls; inactive means mostly above about 0.92. Some of the results follow.

Test: chemical genetic growth profiling, strain panel (AID 1159580);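 further: tested at 20 µM; growth read once vehicle control cultures reached saturation at 30 °C; 1 = growth at the plate median or of vehicle wells; lower values mean less growth of the strain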
Conditions: growth OD

Measured: normalized growth

CCOC(=O)C1=C(C)NC(C)=C(C(=O)OC)C1c1cccc([N+](=O)[O-])c1 (stereo unspecified)
inactive: S. cerevisiae deletion strains, locus YJL187C, strain SWE1, active compounds read low 1.01 | S. cerevisiae deletion strains, locus YJR043C, strain POL32, active compounds read low 1.01 | S. cerevisiae deletion strains, locus YJR075W, strain HOC1, active compounds read low 0.995 and 0.989 | S. cerevisiae deletion strains, locus YKL009W, strain mrt4, active compounds read low 1.01 | S. cerevisiae deletion strains, locus YKL068W, active compounds read low 0.996 | S. cerevisiae deletion strains, locus YKL085W, strain MDH1 (second series), active compounds read low 0.997 | S. cerevisiae deletion strains, locus YKL085W, strain MDH1, active compounds read low 0.997 | S. cerevisiae deletion strains, locus YKL160W, strain elf1, active compounds read low 1.01 | S. cerevisiae deletion strains, locus YKL190W, strain CNB1, active compounds read low 0.99 | S. cerevisiae deletion strains, locus YKR001C, strain vps1, active compounds read low 1 | S. cerevisiae deletion strains, locus YKR026C, strain gcn3, active compounds read low 0.999 | S. cerevisiae deletion strains, locus YKR091W, strain srl3, active compounds read low 1 | S. cerevisiae deletion strains, locus YLL001W, strain dnm1, active compounds read low 1.02 | S. cerevisiae deletion strains, locus YLL026W, active compounds read low 1 | S. cerevisiae deletion strains, locus YLL041C, strain sdh2, active compounds read low 1.02 | S. cerevisiae deletion strains, locus YLR027C, strain aat2, active compounds read low 1.01 | S. cerevisiae deletion strains, locus YLR039C, strain RIC1, active compounds read low 0.968 | S. cerevisiae deletion strains, locus YLR058C, strain SHM2, active compounds read low 0.999 | S. cerevisiae deletion strains, locus YLR102C, strain apc9, active compounds read low 1 | S. cerevisiae deletion strains, locus YLR221C, strain rsa3, active compounds read low 1.01 | S. cerevisiae deletion strains, locus YLR258W, strain gsy2, active compounds read low 1.01 | S. cerevisiae deletion strains, locus YLR262C, strain YPT6 (second series), active compounds read low 0.959 | S. cerevisiae deletion strains, locus YLR262C, strain YPT6, active compounds read low 0.946 | S. cerevisiae deletion strains, locus YLR268W, strain sec22, active compounds read low 0.984 | S. cerevisiae deletion strains, locus YLR320W, strain mms22, active compounds read low 1 | S. cerevisiae deletion strains, locus YLR330W, strain CHS5, active compounds read low 1.01 | S. cerevisiae deletion strains, locus YLR342W, strain FKS1 (second series), active compounds read low 1.01 | S. cerevisiae deletion strains, locus YLR342W, strain FKS1, active compounds read low 1.01 | S. cerevisiae deletion strains, locus YLR357W, strain rsc2, active compounds read low 1.02 | S. cerevisiae deletion strains, locus YLR370C, strain arc18, active compounds read low 1.01 | S. cerevisiae deletion strains, locus YLR371W, strain rom2, active compounds read low 1.01 | S. cerevisiae deletion strains, locus YLR384C, strain iki3, active compounds read low 0.998 | S. cerevisiae deletion strains, locus YLR418C, strain cdc73, active compounds read low 0.967 | S. cerevisiae deletion strains, locus YML016C, strain PPZ1, active compounds read low 1 | S. cerevisiae deletion strains, locus YML032C, strain rad52, active compounds read low 1.02 | S. cerevisiae deletion strains, locus YML120C, strain ndi1, active compounds read low 1.01 | S. cerevisiae deletion strains, locus YML124C, strain tub3, active compounds read low 1 | S. cerevisiae deletion strains, locus YMR058W, strain fet3, active compounds read low 1.02 | S. cerevisiae deletion strains, locus YMR078C, strain ctf18, active compounds read low 0.999 | S. cerevisiae deletion strains, locus YMR125W, strain sto1, active compounds read low 1.01 | S. cerevisiae deletion strains, locus YMR129W, active compounds read low 0.999 | S. cerevisiae deletion strains, locus YMR205C, strain PFK2, active compounds read low 0.991 | S. cerevisiae deletion strains, locus YMR223W, strain ubp8, active compounds read low 1.01 | S. cerevisiae deletion strains, locus YMR231W, strain pep5, active compounds read low 1.01 | S. cerevisiae deletion strains, locus YMR263W, strain SAP30, active compounds read low 1.01 and 0.981 | S. cerevisiae deletion strains, locus YMR307W, strain GAS1, active compounds read low 0.931 | S. cerevisiae deletion strains, locus YNL067W, strain RPL9B, active compounds read low 0.996 | S. cerevisiae deletion strains, locus YNL071W, strain lat1, active compounds read low 1.01 | S. cerevisiae deletion strains, locus YNL128W, strain TEP1, active compounds read low 0.994 and 1.01 | S. cerevisiae deletion strains, locus YNL153C, strain GIM3, active compounds read low 0.999 and 0.961 | S. cerevisiae deletion strains, locus YNL209W, strain ssb2, active compounds read low 1.01 | S. cerevisiae deletion strains, locus YNL224C, strain SQS1, active compounds read low 0.979 | S. cerevisiae deletion strains, locus YNL233W, strain BNI4, active compounds read low 0.995 | S. cerevisiae deletion strains, locus YNL248C, strain rpa49, active compounds read low 1.01 | S. cerevisiae deletion strains, locus YNL250W, strain rad50, active compounds read low 1.01 | S. cerevisiae deletion strains, locus YNL271C, strain bni1, active compounds read low 1.01 | S. cerevisiae deletion strains, locus YNL298W, strain CLA4, active compounds read low 1.02 | S. cerevisiae deletion strains, locus YNL307C, strain MCK1, active compounds read low 1.01 | S. cerevisiae deletion strains, locus YNL322C, strain KRE1 (second series), active compounds read low 1.01 | S. cerevisiae deletion strains, locus YNL322C, strain KRE1, active compounds read low 1 and 0.995 | S. cerevisiae deletion strains, locus YNR049C, strain mso1, active compounds read low 1.01 | S. cerevisiae deletion strains, locus YNR052C, strain pop2, active compounds read low 1.01 | S. cerevisiae deletion strains, locus YOL006C, strain TOP1, active compounds read low 1.01 | S. cerevisiae deletion strains, locus YOL012C, strain htz1 0.79 | S. cerevisiae deletion strains, locus YOL147C, strain pex11, active compounds read low 1.01 | S. cerevisiae deletion strains, locus YOR001W, strain rrp6, active compounds read low 1.03 | S. cerevisiae deletion strains, locus YOR061W, strain CKA2, active compounds read low 0.988 | S. cerevisiae deletion strains, locus YOR069W, strain VPS5, active compounds read low 0.997 | S. cerevisiae deletion strains, locus YOR070C, strain gyp1, active compounds read low 1.01 | S. cerevisiae deletion strains, locus YOR080W, strain dia2, active compounds read low 1.01 | S. cerevisiae deletion strains, locus YOR083W, strain WHI5, active compounds read low 1 | S. cerevisiae deletion strains, locus YOR106W, strain vam3, active compounds read low 1.01 | S. cerevisiae deletion strains, locus YOR136W, strain idh2, active compounds read low 1.02 | S. cerevisiae deletion strains, locus YOR144C, strain elg1, active compounds read low 1 | S. cerevisiae deletion strains, locus YOR184W, strain ser1, active compounds read low 1.01 | S. cerevisiae deletion strains, locus YOR265W, strain rbl2, active compounds read low 1 | S. cerevisiae deletion strains, locus YOR270C, strain vph1, active compounds read low 1.03 | S. cerevisiae deletion strains, locus YOR290C, strain snf2, active compounds read low 1.01 | S. cerevisiae deletion strains, locus YOR316C, strain cot1, active compounds read low 1 | S. cerevisiae deletion strains, locus YPL051W, strain arl3, active compounds read low 1 | S. cerevisiae deletion strains, locus YPL055C, strain LGE1, active compounds read low 0.95 and 1 | S. cerevisiae deletion strains, locus YPL078C, strain atp4, active compounds read low 1.03 | S. cerevisiae deletion strains, locus YPL106C, strain sse1, active compounds read low 1.04 | S. cerevisiae deletion strains, locus YPL240C, strain hsp82, active compounds read low 1.01 | S. cerevisiae deletion strains, locus YPL241C, strain CIN2, active compounds read low 0.977 | S. cerevisiae deletion strains, locus YPR119W, strain clb2, active compounds read low 1 | S. cerevisiae deletion strains, locus YPR141C, strain kar3, active compounds read low 1 | S. cerevisiae deletion strains, locus YPR163C, strain tif3, active compounds read low 1.01 | S. cerevisiae deletion strains, locus YPR167C, strain met16, active compounds read low 0.998 | S. cerevisiae deletion strains, strain wtn01, active compounds read low 0.987 | S. cerevisiae strains, strain wild type, active compounds read low 0.982
